Source: PubChem BioAssay AID1159580 (chemical genetic matrix, 2015)
“And” between values parts separate entries of the source, which are not always exact repeats. Equal values may be shown once. Hit rate of the full screen: of about 5,500 compounds, about 2,000 (36%) were called active. Inconclusive results (about 18%) are left out. Rule as the data show it: active = normalized growth mostly below about 0.91 (no sharp cut-off); inconclusive = no clear call, values can overlap the other calls; inactive = mostly above about 0.92. Some of the results follow.

Test: chemical genetic growth profiling, strain panel (AID 1159580);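 also: tested at 20 µM; growth read once vehicle control cultures reached saturation at 30 °C; 1 = growth at the plate median or of vehicle wells; lower values mean less growth of the strain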
Conditions: S. cerevisiae deletion strains, growth OD

Measured: normalized growth

NCCCNCCSP(=O)(O)O
inactive: locus YAL013W, strain DEP1, active compounds read low 0.988 and 1.01 | locus YAL021C, strain ccr4, active compounds read low 0.985 | locus YAL026C, strain drs2, active compounds read low 0.976 | locus YAL030W, strain snc1, active compounds read low 0.968 | locus YAL040C, strain CLN3, active compounds read low 1 | locus YBL061C, strain skt5, active compounds read low 0.97 | locus YBR009C, strain hhf1, active compounds read low 0.988 | locus YBR021W, strain FUR4, active compounds read low 0.967 | locus YBR023C, strain chs3, active compounds read low 0.976 | locus YBR171W, strain sec66, active compounds read low 0.96 | locus YBR229C, strain ROT2, active compounds read low 1 | locus YBR231C, strain swc5, active compounds read low 0.975 | locus YBR279W, strain paf1, active compounds read low 0.995 | locus YCL011C, strain gbp2, active compounds read low 0.957 | locus YCL016C, strain dcc1, active compounds read low 0.982 | locus YCL029C, strain bik1, active compounds read low 0.988 | locus YCL061C, strain MRC1, active compounds read low 0.983 | locus YCL069W, strain vba3, active compounds read low 0.994 | locus YCR088W, strain abp1, active compounds read low 0.982 | locus YDL005C, strain med2, active compounds read low 0.969 | locus YDL035C, strain GPR1, active compounds read low 0.994 | locus YDL040C, strain nat1, active compounds read low 0.987 | locus YDL074C, strain BRE1, active compounds read low 0.993 | locus YDL101C, strain DUN1, active compounds read low 0.984 | locus YDL134C, strain PPH21, active compounds read low 0.994 | locus YDL185W, strain tfp1, active compounds read low 0.944 | locus YDL192W, strain arf1, active compounds read low 0.986 | locus YDR001C, strain nth1, active compounds read low 0.977 | locus YDR069C, strain doa4, active compounds read low 0.968 | locus YDR101C, strain arx1, active compounds read low 1 | locus YDR137W, strain rgp1, active compounds read low 0.968 | locus YDR150W, strain NUM1, active compounds read low 0.949 | locus YDR159W, strain sac3, active compounds read low 0.98 | locus YDR162C, strain NBP2, active compounds read low 0.992 | locus YDR195W, strain ref2 0.989 | locus YDR297W, strain sur2, active compounds read low 0.983 | locus YDR318W, strain mcm21, active compounds read low 0.986 | locus YDR334W, strain swr1, active compounds read low 0.933 | locus YDR335W, strain msn5, active compounds read low 0.981 | locus YDR388W, active compounds read low 1 | locus YDR392W, strain spt3, active compounds read low 0.927 | locus YDR502C, strain sam2, active compounds read low 0.993 | locus YEL003W, strain gim4, active compounds read low 0.988 | locus YEL037C, strain rad23, active compounds read low 0.981 | locus YEL061C, strain CIN8 (second series), active compounds read low 0.972 | locus YEL061C, strain CIN8, active compounds read low 0.998 | locus YER002W, strain NOP16, active compounds read low 0.997 | locus YER015W, strain faa2, active compounds read low 0.973 | locus YER016W, strain bim1, active compounds read low 0.991 | locus YER110C, active compounds read low 0.989 | locus YER111C, strain swi4, active compounds read low 0.988 | locus YER155C, strain BEM2 (second series), active compounds read low 0.983 | locus YER155C, strain BEM2, active compounds read low 0.942 | locus YER167W, strain BCK2, active compounds read low 0.991 | locus YFR010W, strain ubp6, active compounds read low 0.957 | locus YGL078C, strain dbp3, active compounds read low 0.987 | locus YGL086W, strain mad1, active compounds read low 0.978 | locus YGL167C, strain pmr1, active compounds read low 0.976 | locus YGL173C, strain kem1, active compounds read low 0.944 | locus YGL227W, strain vid30, active compounds read low 0.974 | locus YGL240W, strain doc1, active compounds read low 0.984 | locus YGL248W, strain PDE1, active compounds read low 1 | locus YGL253W, strain hxk2, active compounds read low 0.989 | locus YGR078C, strain PAC10, active compounds read low 0.984 | locus YGR135W, strain pre9, active compounds read low 0.984 | locus YGR229C, strain SMI1, active compounds read low 0.964 | locus YGR252W, strain gcn5, active compounds read low 0.978 | locus YHR013C, strain ard1, active compounds read low 0.981 | locus YHR027C, strain rpn1, active compounds read low 0.959 | locus YHR030C, strain SLT2, active compounds read low 0.993 | locus YHR079C, strain IRE1 (second series), active compounds read low 0.991 | locus YHR094C, strain hxt1, active compounds read low 0.979 | locus YHR129C, strain ARP1, active compounds read low 0.999 | locus YHR142W, strain chs7, active compounds read low 0.936 | locus YHR200W, strain rpn10, active compounds read low 0.983 | locus YIL066C, strain RNR3, active compounds read low 0.995 | locus YIL073C, strain SPO22, active compounds read low 0.941 | locus YIL125W, strain kgd1, active compounds read low 1 | locus YIR030C, strain dcg1, active compounds read low 0.998 | locus YJL092W, strain hpr5, active compounds read low 0.979 | locus YJL095W, strain BCK1 (second series), active compounds read low 0.983 | locus YJL095W, strain BCK1, active compounds read low 1.02 | locus YJL115W, strain asf1, active compounds read low 0.955 | locus YJL129C, strain trk1, active compounds read low 1 | locus YJL134W, strain LCB3, active compounds read low 0.989 | locus YJL154C, strain vps35, active compounds read low 0.972 | locus YJL164C, strain tpk1, active compounds read low 0.992 | locus YJL166W, strain qcr8, active compounds read low 0.956 | locus YJL168C, strain set2, active compounds read low 1 | locus YJL187C, strain SWE1 (second series), active compounds read low 0.99 | locus YJL187C, strain SWE1, active compounds read low 0.982 | locus YJR043C, strain POL32, active compounds read low 0.994
